# Experimental data reported in PubChem BioAssay AID1508625 (Wald Lab, School of Medicine, Case Western Reserve …, 2021).
# Test: enhancers of NK cell killing of ovarian tumor cells, primary screen, imaging, OVCAR3, primary NK cells, calcein-AM imaging (AID 1508625);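 further: compound given to NK cells 16 h before adding targets at 1.5 to 1 ratio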
# Conditions: OVCAR3 lysis by primary NK cells, at 5 µM; z-score: measured here: robust Z-score, single-point normalisation
Compound,"corrected activity, negative = more killing",z-score
O=C(c1cccc(NS(=O)(=O)Cc2ccccc2)c1)N1CCOCC1,-1.7%,-0.945
CCOC(=O)c1ccc(NC(=O)c2cnc3n(c2=O)CCS3)cc1,-6.64%,-2.11
CCCCNCC(=O)Nc1ccc(Br)cc1,-5.05%,-1.88
O=C(NCC1CCCO1)Nc1cccc(Cl)c1 (centres undefined),1.53%,0.544
C#CCN1C(=O)C(O)(CC(=O)c2ccc(OC)c(OC)c2)c2cc(Br)ccc21 (centres undefined),-5.04%,-1.51
COc1cccc(C=Nn2c(C)nnc2C)c1OC,-2.16%,-0.942
COC(=O)c1ccc(CSc2nc3c(cnn3-c3ccc(C)cc3)c(=O)[nH]2)o1,-3.63%,-0.89
O=C(Nc1ccccc1Cl)c1cccc([N+](=O)[O-])c1,-1.44%,-0.51
Cc1ccc(NC(=O)CSc2nc3c([nH]c4ccccc43)c(=O)n2-c2ccc(F)cc2)cc1,-5.11%,-1.27
CCCCC(=O)NC(=S)Nc1ccc(Cl)c(C(=O)O)c1,-4.41%,-1.64
Cc1ccccc1OCC(=O)Nc1c[nH]c(=O)[nH]c1=O,-0.837%,-0.363
O=C(Nc1ccc(Oc2ccccc2)cc1)c1nn(-c2ccc(Cl)cc2)c(=O)c2ccccc12,-3.15%,-1.69
O=C(Nc1cccc(Br)c1)c1ccc2snnc2c1,-3.91%,-1.17
COc1ccc2c(c1)c(C(C)=O)c(C)n2-c1ccccc1C,-0.941%,-0.487
CCN(CC)S(=O)(=O)c1ccc(C(=O)Nc2nc(-c3ccccc3)c(C(C)=O)s2)cc1,-2.77%,-0.984
CCN(CC)c1ccc(C=NS(=O)(=O)c2ccc(C)cc2)cc1,-5.15%,-2.76
COc1ccc(OC)c(NC(=O)CSc2nc3c([nH]c4ccccc43)c(=O)n2C)c1,-8.66%,-2.15
CC1CC(C)CN(C(=O)c2c[nH]c3ccc(S(=O)(=O)N4CCOCC4)cc3c2=O)C1 (centres undefined),-2.85%,-1.04
O=C(O)C1C2C=CC(O2)C1C(=O)N1CCC(Cc2ccccc2)CC1 (centres undefined),-3.25%,-1.34
CCOc1ccc(NC(=O)C2c3ccccc3Oc3ccccc32)c([N+](=O)[O-])c1,-0.899%,-0.37
COC(=O)c1ccc(COC(=O)c2ccccc2Cl)cc1,-2.71%,-1.51
O=C(NN=Cc1ccc[nH]1)C(O)c1ccccc1 (centres undefined),-2.59%,-0.823
O=c1oc(-c2ccc(Oc3ccc([N+](=O)[O-])cc3)cc2)nc2ccccc12,-1.57%,-0.62
O=c1nc(C=Cc2ccc(Br)cc2)cc(C(F)(F)F)[nH]1,0.858%,0.256
O=C1OC(c2cccc(Cl)c2)=NC1=Cc1ccc(Br)o1,-4.19%,-1.78
Cc1cccc(OCCn2c(=N)n(CC(N)=O)c3ccccc32)c1,-6.66%,-1.99

Compound,"corrected activity, negative = more killing",z-score
COc1cc(OC)c(C=Nc2ccc(OC(F)(F)F)cc2)cc1Br,-1.81%,-0.768
O=C(c1ccccc1F)N1CCN(c2cc(N3CCCCC3)c(F)cc2[N+](=O)[O-])CC1,-2.72%,-0.843
CCOC(=O)c1cnc(SCc2ccccc2Cl)nc1N,-1.75%,-0.473
Cc1cc(C)cc(-n2cnc3cc(C(=O)NC4CCCCCC4)ccc32)c1,-4.5%,-1.21
COc1cc(OC)cc(C(=O)N2CCN(C3CCC(C)CC3)CC2)c1 (centres undefined),-1.69%,-0.755
c1ccc2nn(C34CC5CC(CC(C5)C3)C4)nc2c1,-1.32%,-0.685
Cc1cc(C)n(C(=O)c2ccc(S(=O)(=O)N3CCCCCC3)cc2)n1,-2.63%,-1.46
CC(Oc1cccc(Cl)c1)C(=O)ON=C(N)c1ccncc1 (centres undefined),0.422%,0.235
Cc1ccc(C(=O)Nc2cccc3c2C(=O)c2ccccc2C3=O)o1,-2.82%,-1.16
Cc1cccc(N2C(=O)c3ccc(NC(=O)c4ccc(Br)cc4)cc3C2=O)c1,-3.53%,-1.25
O=C(CSCc1ccccc1F)N1CCc2ccccc21,-9.83%,-2.65
O=C(NN=Cc1c(Br)cc(Br)c(O)c1Br)c1ccncc1,-1.17%,-0.607
COc1cccc(C2C3=C(CCCC3=O)NC3=C2C(=O)CCC3)c1OC,-3.89%,-1.45
CCC(C)NC(=O)c1ccc2c(=O)n(CCN(CC)CC)c(=S)[nH]c2c1 (centres undefined),-4.1%,-1.09
Cc1ccc(C=Cc2nc3ccccc3[nH]2)cc1,2.68%,0.723
Cc1cc(Br)ccc1NC(=O)Cn1cnc2sc(C)c(S(=O)(=O)N3CCN(C)CC3)c2c1=O,-7.06%,-1.76
CCOc1ccc(-c2cc(=O)c3ccccc3o2)cc1,-6.12%,-2.28
COc1ccc(OC)c(NC(=O)C(N)=O)c1,1.08%,0.459
CC(=O)c1cccc(NC(=O)COc2ccccc2C)c1,-1.74%,-0.9
CN1C(=O)c2ccccc2C(C(=O)Nc2ccc3c(c2)OCCO3)C1c1cccs1 (centres undefined),-7.21%,-1.79
COc1ccc(C2NC(=O)c3c(sc4c3CCCC4)N2)cc1OC (centres undefined),-2.78%,-1.1
CCOc1cccc(-c2cc(C(=O)O)c3ccccc3n2)c1,-4.28%,-1.76
O=C1c2cccc([N+](=O)[O-])c2C(=O)N1C1C(=O)N(c2cccc(C(F)(F)F)c2)C1c1ccc(F)cc1 (centres undefined),-1.05%,-0.327
Cc1ccc(OCCNC(=O)C2CCCCC2)cc1,-4.66%,-2.59
CCCOc1ccc(C(=O)Nc2ccc3oc(-c4ccccc4)nc3c2)cc1,-3.03%,-1.07
N#Cc1c(NC(=O)c2ccc(Cl)c(S(=O)(=O)N3CCOCC3)c2)sc2c1CCCC2,-5.49%,-1.95

Compound,"corrected activity, negative = more killing",z-score
COc1ccc(C=NNC(=O)c2cc(C34CC5CC(CC(C5)C3)C4)[nH]n2)cc1O,0.0734%,0.0321
CCc1ccc(-c2nc3ccccc3c(C(=O)O)c2C)cc1,-3.44%,-1.41
COc1cc2c(cc1NCc1ccccn1)oc1ccccc12,-2.51%,-1.12
OCCNCCCOc1cccc(Cl)c1Cl,2.34%,0.743
O=C(Oc1ccccc1C(=S)N1CCOCC1)c1ccc(Br)cc1,-4.68%,-1.45
COCCNC(=O)c1c[nH]c2ccc(S(=O)(=O)Nc3ccc4c(c3)OCCO4)cc2c1=O,-5.25%,-1.29
COc1ccccc1CN1CCN(C2CCN(Cc3ccccc3)CC2)CC1,0.136%,0.0605
COc1cc(OC)c(C=C2C(=O)NC(=S)N(c3ccc(Cl)cc3)C2=O)cc1Br,-2.07%,-1.07
CC(C(=O)O)N1C(=O)C2C3CCC(C3)C2C1=O (centres undefined),1.01%,0.359
CCOC(=O)c1conc1-c1cccs1,-0.622%,-0.198
O=C1C2CC=C(Cl)CC2C(=O)N1CC1OCCc2ccccc21 (centres undefined),-3.37%,-1.29
COc1ccc(-c2coc3c(C)c4oc(=O)c5c(c4cc23)CCC5)cc1,-3.7%,-1.1
CC(=O)Oc1ccc(C(=O)Nc2nc3ccc4ccccc4c3s2)cc1,-1.08%,-0.335
Cc1ccc(-n2c(O)c(C=C3C=Nc4ccccc43)sc2=O)cc1,-3.36%,-1.74
COc1ccc(Oc2c(C(F)(F)F)oc3cc(OC(=O)c4ccc(OC)c(OC)c4)ccc3c2=O)cc1,-1.55%,-0.672
Cc1ccccc1NC(=O)OCc1ccccc1,-1.84%,-1.03
O=[N+]([O-])c1cccc(CN2CCN3CCCC3C2C2CCCCC2)c1 (centres undefined),0.41%,0.179
CN(C)CCSc1nnnn1-c1ccccc1,-4.18%,-1.86
CCCC12CN3CC(C)(CN(C1)C(=O)c1ccccc1C3=O)C2=O,-4.81%,-1.98
O=C(COc1ccccc1F)N1CCc2ccccc2C1,-4.1%,-1.68
N=C1NC(=O)C(=Cc2ccc(F)cc2)S1,-5.91%,-2.51
O=C(c1ccc2c(=O)n(Cc3ccco3)c(=S)[nH]c2c1)N1CCOCC1,-3.78%,-1.2
CSc1nnc2c(n1)OC(c1ccc(OCC(=O)O)cc1)Nc1ccccc1-2 (centres undefined),-2.58%,-0.915
COc1ccc(C(O)=C2C(=O)C(=O)N(c3ccccn3)C2c2ccc(C(C)C)cc2)cc1 (centres undefined),-1.15%,-0.498
Cc1ccc(-n2ncc3c(=O)[nH]c(SCC(C)C)nc32)cc1C,-9.35%,-2.29
